Compound activity from PubChem.
The list is not random: actives were taken first. Their share in the collection is about 7.8%.
HCMV inh: blocks human cytomegalovirus replication. activity change, negative = inhibition, % at 57.5 µM. HFF cells, HCMV-luciferase reporter, 72 h; active compounds read low. AID 1259415. 4.5% of 410,000 active; in the data active means activity change below about -60%; inconclusive means no clear call, values can overlap the other calls; inactive means above about -39%
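Cell-based, HFFs, 1000 cells/well, 16 h 37C; cpds in DMSO + HCMV-luc, MOI 1 PFU/cell; 72 h 37C; OneGlo luminescence after 5 min RT; norm. to buffer vs Salinomycin 10uM.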
VACV mCherry inh: inhibitors of vaccinia virus infection (mCherry reporter signal). Vaccinia virus mCherry reporter infection, fluorescence. Potency, µM (series often up to 36.5 µM), actives largely listed as inhibitors. 0.63% of 310,000 active; calls by dose curve; tested in A549 cells; further: nearly all actives have a fitted effect of over 35% in size
MARV entry inh: Marburg virus entry inhibition. Marburg virus pseudotyped entry inhibition, cell reporter. Potency, µM (highest dose often 37.8 µM), most hits filed as inhibitors. 1.8% of 300,000 active. AID 540276; calls by dose curve; tested in HEK293 cells
Lassa entry inh: inhibitors of Lassa virus binding or cell entry; Lassa virus pseudotype entry inhibition, cell reporter; Potency, µM (titrated, usually from 37.9 µM), actives largely listed as inhibitors; 1.2% of 300,000 active; AID 540256; calls by dose curve; tested in HEK293 cells; further: nearly all actives have a fitted effect of over 50% in size
VACV Venus inh: inhibitors of vaccinia virus (Venus reporter). Vaccinia virus Venus reporter expression, fluorescence. Potency, µM (top dose mostly 36.5 µM), hits mostly inhibitors. 0.46% of 330,000 active; calls by dose curve; tested in A549 cells; further: nearly all actives have a fitted effect of over 30% in size
HCV inhibitor: inhibitors of hepatitis C virus infection; Potency, µM (top dose mostly 41.8 µM), actives largely listed as inhibitors; Huh7.5.1 HCVcc-Cre infection, luciferase reporter, 44 h; AID 651820; 3.4% of 340,000 active; active means well fitted inhibition curve with a large enough effect; inconclusive means small, poorly fitted or top-dose-only effect, or another doubt; inactive means no such curve, though single readings can be large or run the other way
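Compounds are dispensed onto cells plated 4 h earlier at 1,000 per well, with HCVcc-Cre virus (about 0.5 moi) added next. Following 44 h of culture, luminescent signal is measured for 15 sec after 15 min with substrate at room temperature.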
Each line names hits and unclear results; the compound was inactive in the other large screens; ! = not confirmed by another sample.

O=C1c2cccc3c([N+](=O)[O-])ccc(c23)C(=O)N1c1ccc(Cl)cn1	HCMV inh -105, MARV entry inh inconclusive, Lassa entry inh inconclusive, HCV inhibitor 10µM
O=C(COC(=O)/C=C/c1ccccc1)NC1CCS(=O)(=O)C1 (stereo not given)	none (no result: VACV mCherry inh, MARV entry inh, Lassa entry inh, VACV Venus inh)
COc1cc(Nc2nc3ccccc3nc2NS(=O)(=O)c2ccc([N+](=O)[O-])cc2)cc(OC)c1OC	HCMV inh -73.5, VACV mCherry inh inconclusive, Lassa entry inh inconclusive, HCV inhibitor 22.4µM
C=CCc1cc(C(=O)N2CCCCC2)ccc1O	HCMV inh -71 (no result: VACV mCherry inh, VACV Venus inh)
O=C(Nc1cc(C(F)(F)F)ccc1Cl)c1noc2c1CCCCC2	MARV entry inh inconclusive (no result: HCV inhibitor)
COc1ccc(-c2nn(-c3ccccc3)cc2/C=N/n2cnnc2)cc1OC	HCV inhibitor inconclusive (no result: VACV mCherry inh)
Cc1cccc(C)c1Nc1ncnc(N)c1[N+](=O)[O-]	none
Cc1ccc(C)c(Cn2c(=O)n(CCCC(=O)NCCc3ccc(Cl)cc3)c(=O)c3ccccc32)c1	VACV mCherry inh inconclusive, VACV Venus inh inconclusive (no result: HCV inhibitor)
Oc1c(C(c2ccccc2Cl)N2CCCC2)ccc2cccnc12 (stereo not given)	VACV mCherry inh inconclusive, VACV Venus inh inconclusive, HCV inhibitor 10µM (no result: MARV entry inh, Lassa entry inh)
COc1ccc(NC(=O)CCOc2ccccc2C)cc1S(=O)(=O)N1CCCCC1	HCMV inh inconclusive, MARV entry inh inconclusive, Lassa entry inh inconclusive, HCV inhibitor 11.2µM
COc1ccc(CC(=O)NNc2ncnc3c2cnn3-c2ccccc2)cc1	Lassa entry inh 5.2µM
Cc1cccc(-c2noc(-c3ccc(N4CCOCC4)c([N+](=O)[O-])c3)n2)c1	MARV entry inh inconclusive (no result: HCV inhibitor)
CCOc1ccc(NC(=S)N=Nc2c(O)[nH]c3ccccc23)cc1	MARV entry inh inconclusive, Lassa entry inh inconclusive, HCV inhibitor 12.6µM
CCOC1(c2ccccc2)CC1C(=O)N/N=C/c1cccc([N+](=O)[O-])c1 (stereo not given)	HCV inhibitor 11.2µM (no result: VACV mCherry inh, MARV entry inh, Lassa entry inh, VACV Venus inh)
O=C(CSc1oc(-c2ccc(F)cc2)nc1S(=O)(=O)c1ccccc1)NC1CCCCC1	Lassa entry inh inconclusive, VACV Venus inh inconclusive (no result: HCV inhibitor)
CN(CCc1ccccc1)C(=O)c1ccc(NC(=O)Cc2ccc(NC(=O)C3CCN(C(=O)C4CCC4)CC3)cc2)cc1	none (no result: MARV entry inh, Lassa entry inh)
CN(C)c1ccc(C=c2c3ccccc3n3c2cc(-c2ccccc2)[n+]3C)cc1	HCMV inh -99.0, MARV entry inh 2.82µM, Lassa entry inh 2.82µM, HCV inhibitor inconclusive
CC(=O)c1c(C)[nH]c(C(=O)OCC(=O)NCCc2ccc(Cl)cc2)c1C	MARV entry inh inconclusive, Lassa entry inh inconclusive, HCV inhibitor 11µM (no result: VACV mCherry inh)
Cc1ccc(NC(=S)NC(NC(=O)c2ccccc2C)C(Cl)(Cl)Cl)c(C)c1 (stereo not given)	MARV entry inh 23µM, Lassa entry inh inconclusive, HCV inhibitor inconclusive (no result: VACV mCherry inh, VACV Venus inh)
COc1ccc(Br)cc1CNC(=O)CN1CCSc2ccccc21	Lassa entry inh inconclusive (no result: MARV entry inh, HCV inhibitor)
CSc1ccc(/C=C/C(=O)c2ccc(O)cc2)cc1	VACV mCherry inh 11µM, VACV Venus inh inconclusive
COC(=O)CSc1nnc2n(-c3ccccc3)c(=O)c3c4c(sc3n12)COC(C(C)C)C4 (stereo not given)	none (no result: HCV inhibitor)
Cc1ccc(C(=O)N2CCN(c3ncnc4c3cnn4-c3ccccc3)CC2)cc1	HCMV inh -77 (no result: VACV mCherry inh, MARV entry inh, Lassa entry inh, VACV Venus inh, HCV inhibitor)
Cc1ccc(OCC(O)C(C)NC(C)C)c2c1CCC2 (stereo not given)	VACV mCherry inh inconclusive, MARV entry inh 16µM (no result: HCMV inh, Lassa entry inh, HCV inhibitor)
CCn1c(=O)c(C(C)=O)nc2ccccc21	HCMV inh -66 (no result: VACV mCherry inh)
Cc1ccc(-n2c3nc(=O)n(C)c(=O)c-3cc3ccccc32)cc1	none
O=C(c1cn(-c2ccccc2)nc1-c1ccccc1)N1CCOCC1	none (no result: VACV mCherry inh, VACV Venus inh)
Cc1ccc(C(=O)Nc2cccc(-c3ccc(N4CCOCC4)nn3)c2)cc1C	HCV inhibitor inconclusive
O=C(Cn1c(=O)oc2cc(S(=O)(=O)N3CCCCCC3)ccc21)Nc1ccc(F)cc1F	MARV entry inh inconclusive (no result: HCV inhibitor)
